PubChem BioAssay (NCATS)
Values joined by “and” are separate entries in the source; they are usually repeats but may differ in a detail not shown here. Equal values may be shown once. Records with an inconclusive call do not appear. Active and inactive are the calls of the source. Unless noted, calls follow the shape of the dose curve; as a rule, active = well fitted curve in the direction sought with a large enough effect; inconclusive = small, poorly fitted or top-dose-only effect, or another doubt; inactive = no such curve, though single readings can be large; an effect the other way counts as inactive or inconclusive.

Assays:
[1] = High-throughput drug toxicity screening in the BPDCN cell line Cal-1 (AID 1224825; call rule not given here); details: Cal-1 BPDCN cell viability, qHTS; at 45.8 µM (top of the series) unless noted
Method in brief: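 CellTiter-Glo luminescence after 48 h compound exposure; percent activity scaled with DMSO as 100% and bortezomib (9.2 uM final) as 0%. Cal-1 cells seeded at 500/well in RPMI, 10% FBS, no phenol red.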

[2] = qHTS assay for measurement of the activity of small molecule inhibitors on Zika virus induced Caspase-3 activity in human iPSC derived neural progenitor cells (hNPCs) (AID 1224857); also: nearly all actives have a fitted effect of over 65% in size
Method in brief: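 Human iPSC-derived neural progenitor cells pretreated 1 hr with compounds, then infected with Zika virus (2 FFU/cell) for 6 hours at 37 C. Caspase-3/7 measured by Caspase-Glo luminescence; % inhibition calculated from induction scaled to uninfected (0%) and infected (100%) wells.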

[3] = qHTS Screen of the MIPE 4.0 Collection Against Ewings Sarcoma (RDES) (AID 1259252); also: nearly all actives have a fitted effect of over 35% in size; also: potency is read from the fitted curve at half-maximal effect
Method in brief: (§1)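 Viability screen: 48 h incubation at 37C, 95% humidity, 5% CO2 with serially titrated compound, followed by CellTiter-Glo readout.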

[4] = qHTS Screen of the MIPE 4.0 Collection Against Ewings Sarcoma (TC71) (AID 1259253); also: nearly all actives have a fitted effect of over 40% in size; also: potency is read from the fitted curve at half-maximal effect
Method in brief: as §1

[5] = qHTS Screen of the MIPE 4.0 Collection Against Ewings Sarcoma (EW8) (AID 1259255); also: nearly all actives have a fitted effect of over 35% in size; also: potency is read from the fitted curve at half-maximal effect
Method in brief: as §1

[6] = qHTS Screen of the MIPE 4.0 Collection Against Ewings Sarcoma (TC32) (AID 1259256); also: nearly all actives have a fitted effect of over 45% in size; also: potency is read from the fitted curve at half-maximal effect
Method in brief: as §1

[7] = P-glycoprotein substrates identified in KB-8-5-11 adenocarcinoma cell line, qHTS therapeutic library screen (AID 1346987); also: nearly all actives have a fitted effect of over 65% in size; also: potency is read from the fitted curve at half-maximal effect
Method in brief: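 Compounds are pinned in dose-response onto KB-8-5-11 cells (500 cells/well, colchicine-free medium) and left 72 h at 37 degree C. CellTiter-Glo luminescence then yields AC50 values.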

[8] = NS1 protein of Zika virus - qHTS assay to identify small molecule inhibitors in human HEK 293 cells (AID 1347053); also: nearly all actives have a fitted effect of over 55% in size; also: potency is read from the fitted curve at half-maximal effect
Method in brief: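 Readout was TR-FRET using paired anti-NS1 antibodies after 24 h infection of HEK 293 cells with ZIKV MR766 (MOI = 0.5). Compound preceded virus by 1 h; reduced signal reflects lower NS1 expression.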

[9] = qHTS of pediatric cancer cell lines to identify multiple opportunities for drug repurposing: Primary screen for TC32 cells (AID 1347089); also: nearly all actives have a fitted effect of over 60% in size; also: potency is read from the fitted curve at half-maximal effect
Method in brief: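 Luminescent CellTiter-Glo read-out of metabolically active TC32 cells after 48 h compound exposure. Primary: MIPE 11-point, 0.78 nM–46 µM; NPC 8-point, 0.59 nM–46 µM. Confirmatory: 11-point dilutions.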

[10] = qHTS of pediatric cancer cell lines to identify multiple opportunities for drug repurposing: Primary screen for DAOY cells (AID 1347090); also: nearly all actives have a fitted effect of over 55% in size; also: potency is read from the fitted curve at half-maximal effect
Method in brief: (§2)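 Viability measured as metabolically active cells via CellTiter-Glo luminescence following 48 hours of compound exposure, 11-point dilutions in confirmatory testing. 500-1,000 cells/well plated 5 hours before dosing; controls were DMSO and 2.3 µM bortezomib.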

[11] = qHTS of pediatric cancer cell lines to identify multiple opportunities for drug repurposing: Primary screen for SJ-GBM2 cells (AID 1347091); also: potency is read from the fitted curve at half-maximal effect
Method in brief: as §2

[12] = qHTS of pediatric cancer cell lines to identify multiple opportunities for drug repurposing: Primary screen for A673 cells (AID 1347092); also: nearly all actives have a fitted effect of over 45% in size; also: potency is read from the fitted curve at half-maximal effect
Method in brief: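 A673 cells (500-1,000 cells/well in growth media) were pre-incubated 5 h at 37 degrees C, then exposed to compounds for 48 h. Viability was read as CellTiter-Glo luminescence; concentration-response curves came directly from the primary screen.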

[13] = qHTS of pediatric cancer cell lines to identify multiple opportunities for drug repurposing: Primary screen for SK-N-MC cells (AID 1347093); also: potency is read from the fitted curve at half-maximal effect
Method in brief: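 Metabolically active cells were quantified by ATP-dependent luminescence (CellTiter-Glo, 15 min at room temperature) following 48 h treatment. Cells had been plated at 500-1,000 per well and settled for 5 h beforehand.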

[14] = qHTS of pediatric cancer cell lines to identify multiple opportunities for drug repurposing: Primary screen for BT-37 cells (AID 1347094); also: potency is read from the fitted curve at half-maximal effect
Method in brief: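 Viability was measured as metabolically active cells after 48 hours of treatment, read by CellTiter-Glo luminescence. Compounds were tested at multiple final concentrations, giving concentration-response curves.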

[15] = P-glycoprotein substrates identified in KB-3-1 adenocarcinoma cell line, qHTS therapeutic library screen (AID 1346986); also: nearly all actives have a fitted effect of over 60% in size;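 also: potency is read from the fitted curve at half-maximal effect; potency is for cytotoxicity meaning loss of cell viability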
Method in brief: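 In 1536-well format, 500 cells/well received pinned compound titrations and were incubated 72 h, 5% CO2. Viability was read by CellTiter-Glo; cytotoxic if AC50 < 10 uM and efficacy >50%.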

[16] = qHTS assay for measurement of the activity of small molecule inhibitors on Zika virus induced Caspase-3 activity in human astrocytoma cells (AID 1224859)
Method in brief: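 SNB-19 astrocytoma cells, 250/well, pretreated 1 h with compounds, then Zika virus at 2 FFU/cell for 6 h at 37 C; Caspase-Glo 3/7 luminescence after 30 min; percent inhibition normalised to uninfected and infected controls.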

CC(C(C)N1CC(=O)NC(=O)C1)N1CC(=O)NC(=O)C1 (configuration not stated)
inactive: Potency [2] | Potency [6] | Potency [7] | Potency [8] | Potency [9] | Potency [10]
active: Potency [3] 743 nM | Potency [4] 590 nM | Potency [5] 743 nM | Potency [11] 743 nM
27.4%: viability (% of control) [1]

O=C(C=Cc1ccc(CN(CCO)CCc2c[nH]c3ccccc23)cc1)NO
active: Potency [3] 209 nM | Potency [4] 187 nM | Potency [5] 148 nM | Potency [6] 148 nM | Potency [7] 590 nM | Potency [9] 930 nM | Potency [10] 469 nM | Potency [12] 235 nM | Potency [13] 105 nM | Potency [14] 385 nM
3.46%: viability (% of control) [1]
inactive: Potency [2]

O=C(C[C@@H]1CC=CCCC(=O)O[C@H](c2ccccc2)CNC1=O)NCc1ccc(Cl)cc1
inactive: Potency [2] | Potency [3] | Potency [4] | Potency [5] | Potency [6] | Potency [15] | Potency [7] | Potency [8] | Potency [9] | Potency [10] | Potency [11] | Potency [14]
94.4%: viability (% of control) [1]

Cc1cnc(Nc2ccc(N3CCN(C)CC3)cc2)nc1Nc1cccc(S(=O)(=O)NC(C)(C)C)c1
active: Potency [3] 2640 nM | Potency [4] 2640 nM | Potency [5] 2090 nM | Potency [6] 2350 nM | Potency [15] 3260 nM | Potency [7] 11.8 µM and 7.31 µM | Potency [8] 16600 nM | Potency [9] 10400 nM | Potency [12] 1180 nM | Potency [14] 21700 nM
inactive: Potency [2]
1.93%: viability (% of control) [1]

CC(Oc1ccc(O)cc1)(P(=O)(O)O)P(=O)(O)O
107%: viability (% of control) [1]
inactive: Potency [2] | Potency [16] | Potency [4] | Potency [5] | Potency [8] | Potency [9] | Potency [10] | Potency [11] | Potency [12] | Potency [14]

CS[C@H]1SC[C@@H]2C(=O)N(C)[C@H](C(C)C)C(=O)OC[C@H](NC(=O)c3cnc4ccccc4n3)C(=O)N[C@H](C)C(=O)N(C)[C@@H]1C(=O)N(C)[C@H](C(C)C)C(=O)OC[C@H](NC(=O)c1cnc3ccccc3n1)C(=O)N[C@H](C)C(=O)N2C
5.19%: viability (% of control) [1]
active: Potency [3] 1.9 nM | Potency [4] 2.6 nM | Potency [5] 1.9 nM | Potency [6] 1.9 nM | Potency [7] 590 nM | Potency [8] 16.6 nM | Potency [9] 9.3 nM | Potency [10] 7.4 nM | Potency [12] 2.3 nM | Potency [13] 1.3 nM
inactive: Potency [2]

COC(=O)C=CC(=O)OC
inactive: Potency [2] | Potency [7] | Potency [8] | Potency [9] | Potency [14]
active: Potency [3] 8330 nM | Potency [4] 18700 nM | Potency [5] 26400 nM | Potency [6] 14800 nM | Potency [10] 1870 nM | Potency [12] 7430 nM | Potency [13] 3.7 nM
101%: viability (% of control) [1]

COc1cc2c(cc1OC)[C@@H]1C(=O)c3ccc4c(c3O[C@@H]1CO2)C=CC(C)(C)O4
inactive: Potency [2]
3.79%: viability (% of control) [1]
active: Potency [3] 23500 nM | Potency [4] 23500 nM | Potency [5] 33200 nM | Potency [6] 66.2 nM | Potency [7] 5170 nM | Potency [10] 74.3 nM | Potency [11] 18700 nM | Potency [12] 74.3 nM

O=C1NC(O)CCN1[C@@H]1O[C@H](CO)[C@H](O)[C@H]1O (some centres not stated)
115%: viability (% of control) [1]
inactive: Potency [2] | Potency [3] | Potency [4] | Potency [5] | Potency [6] | Potency [7] | Potency [8] | Potency [9] | Potency [11] | Potency [12] | Potency [13] | Potency [14]

CC(=O)ON=C1C(c2c(O)[nH]c3cc(Br)ccc23)=Nc2ccccc21
active: Potency [3] 2960 nM | Potency [4] 9350 nM | Potency [5] 7430 nM | Potency [6] 7430 nM | Potency [11] 2960 nM
17.5%: viability (% of control) [1]
inactive: Potency [2]

CCOC(=O)N1CCN([N+]([O-])=NOc2ccc([N+](=O)[O-])cc2[N+](=O)[O-])CC1
13.5%: viability (% of control) [1]
inactive: Potency [2] | Potency [15] | Potency [7] | Potency [8] | Potency [9]
active: Potency [3] 16600 nM | Potency [4] 10500 nM | Potency [5] 3320 nM | Potency [6] 3720 nM | Potency [10] 18700 nM | Potency [11] 8330 nM | Potency [12] 9350 nM | Potency [13] 8330 nM | Potency [14] 15300 nM

C[C@H](NC(=O)C(C#N)=Cc1cccc(Br)n1)c1ccccc1
active: Potency [3] 16600 nM | Potency [4] 20900 nM | Potency [5] 16600 nM | Potency [6] 18700 nM | Potency [7] 20900 nM | Potency [12] 14800 nM
inactive: Potency [2] | Potency [9]
4.37%: viability (% of control) [1]

Cn1cnc2c(F)c(Nc3ccc(Br)cc3F)c(C(=O)NOCCO)cc21
inactive: Potency [2] | Potency [3] | Potency [4] | Potency [5] | Potency [7] | Potency [9] | Potency [10] | Potency [11] | Potency [12] | Potency [13] | Potency [14]
56.4%: viability (% of control) [1]

CC(C)C[C@H](NC(=O)CNC(=O)c1cc(Cl)ccc1Cl)B1OC(=O)CC(CC(=O)O)(C(=O)O)O1 (some centres not stated)
3.61%: viability (% of control) [1]
active: Potency [4] 235 nM | Potency [5] 118 nM | Potency [6] 332 nM | Potency [7] 935 nM | Potency [8] 209 nM | Potency [9] 2940 nM | Potency [10] 148 nM | Potency [11] 148 nM | Potency [12] 11.8 nM | Potency [13] 83.3 nM
inactive: Potency [2]
